PubChem BioAssay AID2326 (National Center for Advancing Translational Sciences (NCATS), 2010)
The campaign covered roughly 270,000 compounds. About 1,100 (0.41%) were called active. Not shown: some 3% with an inconclusive outcome. The call rests on the fitted dose curve. Shown is part of a subset that was picked to be rich in actives.

Test: qHTS Assay for Inhibitors of Influenza NS1 Protein Function; further: actives are rising curves; nearly all actives have a fitted effect of over 50% in size
Details: series mostly up to 46.1 µM; activity, positive = more growth: at the top concentration
Source text: NIH Chemical Genomics Center [NCGC]
NIH Molecular Libraries Probe Centers Network [MLPCN]
Assay Submitter (PI): Daniel Engel
Influenza is a world-wide public health problem and emerging forms of the virus have the potential to cause a pandemic of equal or greater magnitude to the outbreaks recorded in 1918, 1957 or 1968. Vaccine development is proceeding and there also exist two classes of anti-influenza compounds. However these therapeutic modalities are neither fully effective nor widely enough available to fulfill global needs. In addition their potential usefulness against newly emergent strains is not known. Efforts are needed to develop novel agents against influenza virus, including broad-spectrum agents. Identification of small molecules that inhibit NS1 function either directly or by interfering with specific cellular pathways may be a key to increasing our defense against the virus.
We have miniaturized and optimized a cell based assay in which NS1 from influenza A is expressed in the budding yeast S. cerevisiae. NS1 is a multi-functional protein that counters the host innate immune response and facilitates viral versus cellular gene expression. Expression of NS1 causes a pronounced slow growth phenotype in yeast due to its intrinsic molecular activities. Small molecules that suppress the slow growth phenotype can be identified by a straightforward growth recovery assay using optical density (OD) as the measurement. The same yeast strain not expressing NS1 was used as positive control in the yeast growth recovery assay.
The yeast S. cerevisiae control and NS1 expressing cells were kindly supplied by laboratory of Dr. Daniel Engel, University of Virginia. Yeast starter cultures were stored in single use aliquots at -80C.
1. Yeast culture medium per liter: 1.2 g Yeast Nitrogen Base (w/out amino acids and Ammonium Sulphate), 5.0g Ammonium Sulphate, 0.77g -URA DO (drop-out) Supplement, adjust pH to 6.0. Adjust to 2% glucose prior to inoculating with yeast.
2. Yeast assay medium: 1.2 g Yeast Nitrogen Base (w/out amino acids and Ammonium Sulphate), 5.0g Ammonium Sulphate, 0.77g -URA DO (drop-out) Supplement, adjust pH to 6.0. Adjust to 2% D-galactose prior to inoculating with yeast.
1. Inoculate 100 mls of yeast culture medium with 1 ml of frozen yeast aliquote. Incubate overnight at 30C, 250RPM.
2. Harvest overnight culture at 4000 RPM and wash pellet with 15 mls H2O 3x.
3. Re-suspend washed pellet in 10 mls of yeast assay medium.
4. Prepare a 1:100 dilution of re-suspended culture in yeast assay medium.
5. Dispense 3.5 ul per well of reagents in step 4 in columns 2-48 in a black clear bottom 1536 well plate.
6. Dispense 3.5 ul per well of yeast assay medium in column 1 only.
7. Transfer 23 nl of compound per well.
8. Dispense 3.5 ul per well of yeast assay medium in columns 1-48.
9. Read plate using Viewlux protocol for optical density 600 (OD600) using excitation filter 600nm.
Potency means the concentration at half of the fitted maximal effect.

SMILES	activity, positive = more growth	Potency
CN(C)c1ccc(/C=C/C(=O)c2ccc(O)cc2)cc1[N+](=O)[O-]	1.82% (inactive)	–
Cc1cccc(NC(=O)c2ccc3c(=O)n(CC4CCCO4)c(=S)[nH]c3c2)c1 (stereo not given)	-0.15% (inactive)	–
CCc1cccc(CC)c1NC(=S)NCc1ccc2[nH]c(C)cc2c1	18.4% (inactive)	–
CN(C)S(=O)(=O)N1CCC(Oc2cccc(C(=O)NCCCC3CCCC3)c2)CC1	-0.22% (inactive)	–
COc1ccc(C2CC(c3cccs3)=NN2C(=O)COC(=O)c2cc3ccccc3cc2O)cc1OC (stereo not given)	24.1% (inactive)	–
O=C(Nc1nnc(C2CC2)s1)c1cc(Cl)sc1Cl	-23.7% (inactive)	–
CCOC(=O)C(Cc1ccc(N)cc1)N1C(=O)c2ccccc2C1=O (stereo not given)	11.2% (inactive)	–
Cc1cccc(-n2ncc(Cl)c(Cl)c2=O)c1	-6.42% (inactive)	–
COc1ccc(CNC(=O)CCC(=O)Nc2nnc(C(C)C)s2)cc1	2.26% (inactive)	–
COc1ccc(Oc2cn[nH]c2-c2ccc(OC)cc2O)cc1	-65.9% (inactive)	–
Oc1ccccc1-c1cc(-c2ccc(Cl)cc2)n[nH]1	-6.76% (inactive)	–
CC(=O)N1CCc2c(sc(NC(=O)CCS(=O)(=O)c3ccccc3)c2C#N)C1	-4.08% (inactive)	–
O=C(CN1C(=O)S/C(=C\c2ccccc2Cl)C1=O)NC1C=CS(=O)(=O)C1 (stereo not given)	-12.7% (inactive)	–
O=c1[nH]nc(CSCc2ccccc2Cl)[nH]1	-9.59% (inactive)	–
O=C(Nc1ccc(N2CCN(C(=O)c3ccccc3)CC2)c(Cl)c1)c1cccnc1	-2.87% (inactive)	–
O=C(/C=C/c1ccco1)NC(=S)N1CCCCC1	4.86% (inactive)	–
FC(F)(F)C1CCCN(c2nsc3ccccc23)C1 (stereo not given)	-121% (inactive)	–
Cc1nonc1C1CCCN1C(=O)c1cc(COc2cccc(C(F)(F)F)c2)on1 (stereo not given)	1.92% (inactive)	–
O=[N+]([O-])c1ccc(O)c(/C=N/Nc2ccccc2[N+](=O)[O-])c1	-3.57% (inactive)	–
CCS(=O)(=O)Nc1ccc(C(=O)NCCSc2ccccc2)cc1	5.43% (inactive)	–
O=C(CC(n1cncn1)C(Cl)(Cl)Cl)c1ccc([N+](=O)[O-])cc1 (stereo not given)	-84.2% (inactive)	–
CCc1ccc(S(=O)(=O)N/N=C\c2ccc([N+](=O)[O-])o2)cc1	-23.4% (inactive)	–
CCC(NC(=O)c1cc(COc2ccc(F)c(F)c2)on1)c1ccncc1 (stereo not given)	-3.92% (inactive)	–
CC1CCN(C2=NC(=O)/C(=C/c3ccc(O)cc3)S2)CC1	15% (inactive)	–
O=C(O)CC(Cn1cnnn1)c1ccccc1 (stereo not given)	–	8.91 µM (active)
Cc1cc2cc(CNC(=O)c3cccs3)ccc2[nH]1	–	7.08 µM (active)
COC(=O)c1c(NC(=O)c2cccs2)sc2c1CCCC2	–	2.24 µM (active)

SMILES	activity, positive = more growth	Potency
COC(=O)C1=C(C)N=C2SC(C)C(=O)N2C1/C=C/c1ccccc1 (stereo not given)	–	11.2 µM (active)
COc1cccc(CN(C)CC(O)COC(c2ccccc2)c2ccccc2C)c1 (stereo not given)	2.51% (inactive)	–
CC(C(=O)O)N1C(=O)c2cccc3cccc1c23 (stereo not given)	–	14.1 µM (active)
COc1ccc(C(=O)/C=C/c2cccnc2)c(OC)c1	-15.2% (inactive)	–
COc1ccc(C(=O)CC(=O)c2ccc(C)cc2)c(O)c1	-8.33% (inactive)	–
COC(=O)c1c(NC(=O)CCCC(=O)O)sc2c1CCCCC2	-1.9% (inactive)	–
CSc1nnc(NC(=O)c2nc(S(=O)(=O)Cc3ccc(C)cc3)ncc2Cl)s1	9.05% (inactive)	–
Clc1cccc(N=C2NN=C(c3ccc4c(c3)OCCO4)CS2)c1	13.9% (inactive)	–
Cc1cnc(NC(=O)c2ccc(Cl)nc2)s1	-1.39% (inactive)	–
Cc1ccccc1C(OCC(O)CN1CCCCC1CCO)c1ccccc1 (stereo not given)	–	4.47 µM (active)
COc1ccccc1Cn1c(CO)nc2ccccc21	2.42% (inactive)	–
CCN1CCN(c2nc(Nc3cc(OC)ccc3OC)nc(Nc3cc(OC)ccc3OC)n2)CC1	-1.81% (inactive)	–
Cc1cccnc1CC(C)NC(=O)c1cc(COc2cncc(Cl)c2)on1 (stereo not given)	-7.9% (inactive)	–
O=C(N[C@@H](Cc1ccccc1)C(=O)OCc1ccccc1)c1nc[nH]c1C(=O)N[C@@H](Cc1ccccc1)C(=O)OCc1ccccc1	6.79% (inactive)	–
CCCN1CCn2c3c(c4cc(Br)ccc42)CCCC31 (stereo not given)	-7.34% (inactive)	–
Cc1nc2c(c(=O)n1Cc1ccco1)c1nc3ccccc3nc1n2Cc1ccccc1	3.74% (inactive)	–
S=C(Nc1cccc(Cl)c1)Nc1ccc2c(c1)OCCO2	-6.61% (inactive)	–
CSCc1nnc(NC(=O)c2ccc(S(=O)(=O)N3CCCCC3C)cc2)o1 (stereo not given)	-18.6% (inactive)	–
COc1cccc(-n2c(SCC(=O)NC3CCCCC3)nc3n[nH]c(C)c3c2=N)c1	–	3.16 µM (active)
C1=C(N2CCOCC2)/C(=C/c2nc3ccccc3[nH]2)CC1	–	3.98 µM (active)
Cc1cc(=O)[nH]c(SCc2cc(Cl)ccc2OC(F)F)n1	–	3.16 µM (active)
O=C(/C=C/c1ccco1)NC(=S)Nc1ccccc1Br	13.4% (inactive)	–
CC(C)(C)c1ccc(CN2C(=O)c3ccccc3S2(=O)=O)cc1	-6.88% (inactive)	–
CCCOC1CCCN(C(=O)c2cc(COc3cncc(Cl)c3)on2)C1 (stereo not given)	-16.5% (inactive)	–
CN1CCN(C(=O)COc2ccc(C(C)(C)C)cc2Br)CC1	–	3.98 µM (active)
COCCCn1c2nc3ccccc3nc2c2c(=O)n(Cc3ccc(Cl)cc3)c(C)nc21	-0.53% (inactive)	–
CCC1CCCCN1CCCNC(=O)Cn1nc(-c2ccccc2)ccc1=O (stereo not given)	-10.3% (inactive)	–

SMILES	activity, positive = more growth	Potency
CCc1ccccc1S(=O)(=O)Cc1ccc(C(=O)NCCc2ccccc2)o1	5.46% (inactive)	–
CC(=O)c1cccc(OCc2cc(C(=O)NC(C)Cc3cccnc3)no2)c1 (stereo not given)	1.99% (inactive)	–
Cc1cc(C(=O)N/N=C/c2ccccc2[N+](=O)[O-])c(C)o1	-0.261% (inactive)	–
COc1cnc(-c2ccccn2)nc1Oc1ccc(C(C)(C)C)cc1	-1.08% (inactive)	–
Cc1cccc(Nc2nc(-c3ccccc3)cs2)n1	-2.79% (inactive)	–
CC(C(=O)NC1CCCCC1)N1C(=O)c2cccc3cccc1c23 (stereo not given)	4.31% (inactive)	–
COc1ccc(-n2c(C)cc(C(=O)CSc3nnc(-c4cccs4)o3)c2C)cc1	–	11.2 µM (active)
COc1cc2c(cc1NC(=O)CN1CCN(S(=O)(=O)c3ccc(F)cc3)CC1)oc1ccccc12	–	5.62 µM (active)
C[C@@H](C(=O)Nc1ccc2ccccc2c1)[C@@H]1C[C@@]1(C)[C@@H](NC(=O)c1cccnc1)c1ccccc1	–	12.6 µM (active)
COc1ccc(CN(C)C(=O)Cc2c[nH]c3ccccc23)c(OC)c1OC	-6.55% (inactive)	–
Cc1ccc(C(=O)Nc2nnc(C3=COCCO3)o2)cc1C	1.01% (inactive)	–
COc1cccc(-c2nc(CS(=O)CC(=O)NCc3ccc(F)cc3)c(C)o2)c1 (stereo not given)	6.23% (inactive)	–
Cc1cccc([C@@H]2[C@@H]3C(=O)N(Cc4ccccc4)C(=O)[C@@H]3[C@]3(C)C(=O)N(c4ccc(Br)cc4)C(=O)N23)c1	–	11.2 µM (active)
CC(C)OCC(O)CN1CCN(C(c2ccccc2)c2ccccc2)CC1 (stereo not given)	0.765% (inactive)	–
COc1ccc(C2CC(c3cccs3)=NN2C(=O)CCC(=O)O)cc1OC (stereo not given)	19.5% (inactive)	–
COc1ccc(CNS(=O)(=O)c2ccc(NC(=O)N3CCCCC3)cc2)cc1	1.64% (inactive)	–
Cc1cccc(N2C(=O)N3[C@H](c4ccc(F)cc4)[C@@H]4C(=O)N(C5CCCCC5)C(=O)[C@@H]4[C@]3(Cc3ccccc3)C2=O)c1	4.58% (inactive)	–
Cc1ccccc1C(=O)N1CCC(C(=O)Oc2ccc(C#N)cc2)CC1	-1.02% (inactive)	–
COc1cccc(OCc2cc(C(=O)N3CCN(C(=O)c4ccco4)CC3)no2)c1	-6.93% (inactive)	–
COc1ccc(/C=C2\SC(=O)N(CCC(=O)NCCCn3ccnc3)C2=O)cc1	-0.375% (inactive)	–
COc1ccc(S(=O)(=O)Nc2c(C)n(C)n(-c3ccccc3)c2=O)cc1	–	3.98 µM (active)
COc1ccccc1NC(=O)C1CCN(C(=O)c2ccc(C(C)(C)C)cc2)CC1	3.23% (inactive)	–
CCc1ccc(OCC2c3cc(OC)c(OC)cc3CCN2C(C)=O)cc1 (stereo not given)	5.89% (inactive)	–
CC1(C(=O)NNC(=S)NCC2CCCO2)CC1(Cl)Cl (stereo not given)	-1.43% (inactive)	–
COc1ccccc1-c1noc(CSc2nc(C)cc(=O)[nH]2)n1	1.14% (inactive)	–
COC(=O)[C@H](C)[C@H]1C[C@]1(C)[C@H](NC(=O)OCc1ccccc1)c1ccccc1	-66.8% (inactive)	–
O=S1(=O)CCOC[C@H](CC2CCCCC2)N1Cc1ccc(F)cc1	-5.09% (inactive)	–

SMILES	activity, positive = more growth	Potency
Cc1cc(Br)ccc1NC(=S)NC1CCCC1	-89.5% (inactive)	–
Cc1ccc(-n2c(SCC(=O)NCCC3=CCCCC3)nc3n[nH]c(C)c3c2=N)cc1Cl	-0.553% (inactive)	–
COC(=O)CN1C(=O)C(C)(C)Oc2ccc(C(=O)Nc3cccc(OC)c3)cc21	-9.9% (inactive)	–
CN(Cc1cnccn1)C(=O)c1cc(COc2cccc(C(F)(F)F)c2)on1	-12.1% (inactive)	–
CC(C)OC(=O)c1c(NC(=O)c2ccco2)sc2c1CCCC2	-1.83% (inactive)	–
Cc1ccc(-c2csc(-c3c[nH]c4ccccc34)n2)cc1	-6.52% (inactive)	–
O=S(=O)(c1ccc(OCC(O)CN2CCN(c3ccccc3Cl)CC2)cc1)N1CCOCC1 (stereo not given)	–	1.26 µM (active)
COCn1c(COc2ccccc2)nc2ccccc21	-9.61% (inactive)	–
COc1ccccc1NC(=O)CN1CCN(S(=O)(=O)c2ccc(Br)cc2)CC1	-5.14% (inactive)	–
O=C(CSc1nnnn1C1CCCC1)N1CCCCC1	4.51% (inactive)	–
Clc1ccccc1CSc1nnc(-c2ccco2)c(-c2ccco2)n1	10.7% (inactive)	–
CCC(=O)Nc1ccc(-c2ccc(N3CCCCC3)nn2)cc1	-6.81% (inactive)	–
Cn1c(CSCC(=O)Nc2ccccc2)nnc1SCc1ccccc1	-3.56% (inactive)	–
c1ccc(Nc2nc(N3CCOCC3)c3ccccc3n2)cc1	-30.2% (inactive)	–
O=C(NC(=S)Nc1ccc(Cl)cc1Cl)C1CC1	-10.3% (inactive)	–
COCc1nc2ccccc2n1Cc1ccccc1Br	–	2.82 µM (active)
O=[N+]([O-])c1ccc(NC(=S)N2CCN(c3ccccn3)CC2)cc1	-11.2% (inactive)	–
O=C(Nc1ccccc1)c1ccc2c(c1)OCCCO2	-89.8% (inactive)	–
COc1ccc(C(=O)CSc2nnc(-c3ccco3)o2)cc1	-3.53% (inactive)	–
COc1ccc(NC(=O)CN2CCN(S(=O)(=O)c3ccc(F)cc3)CC2)cc1Cl	-4.2% (inactive)	–
Cc1ccc(O)c(/C=N/NC(=O)COc2ccc3c(C)cc(=O)oc3c2)c1	1.86% (inactive)	–
O=C(Nc1ccc(C2CC2(Cl)Cl)cc1)c1cccc([N+](=O)[O-])c1 (stereo not given)	-29.5% (inactive)	–
COc1ccc(CNC(=O)[C@H](Cc2c[nH]c3ccccc23)NC(C)=O)cc1OC	4.97% (inactive)	–
COc1ccc(-c2nc(CS(=O)CC(=O)NCc3ccccc3)c(C)o2)cc1OC (stereo not given)	2.37% (inactive)	–
